# Test results: PubChem BioAssay (NCATS)
# Records with an inconclusive call do not appear. Activity calls are given as the source filed them. The call rests on the fitted dose curve; in most records, active means well fitted cell-killing curve with a large enough effect; inconclusive means small, poorly fitted or top-dose-only effect; inactive means no such curve, though single readings can be large or run the other way.
# Test: qHTS of pediatric cancer cell lines to identify multiple opportunities for drug repurposing: Primary screen for NB-EBc1 cells (AID 1347095)
# Settings: NB-EBc1 neuroblastoma viability, CellTiter-Glo luminescence, 48 h; series mostly up to 46 µM; activity change, negative = cytotoxic: at the top concentration
# From the text: Drug repurposing or repositioning has been offered as a strategy for drug development in oncology programs. This approach has special potential for childhood cancers and other rare or orphan diseases, where the expected return on new drug development has been a disincentive to pharmaceuticals. […] In this project we exploit the poly-pharmacology of drugs to discover new indications via phenotypic screening of a panel of 19 well-characterized cell lines derived from solid tumors seen in children and adolescents. The goal is to identify approved drugs with previously unrecognized anticancer properties that has the potential to reveal new mechanisms and biological processes involved in carcinogenesis or drug resistance. We employed a titration-based paradigm (quantitative high-throughput screening or qHTS), where all compounds were tested at multiple concentrations for their effect on cell viability. Concentration-response curves (CRCs) were derived directly from the primary screen, and both potency and efficacy values were used to identify compounds with robust bioactivity profiles. We screened the NIH Chemical Genomics Center (NCGC) Pharmaceutical Collection (NPC) and Mechanism Interrogation Plate (MIPE) small molecule collections of approved and investigational compounds against these cell lines; and measured metabolically active cells after 48 hours of compound treatment as a proxy for cell viability. […] Assay Submitter: Nathalia J. Martinez, National Center for Advancing Translational Sciences, National Institutes of Health, Rockville, MD, USA; email: natalia.martinez@nih.gov Shen, M et al. Quantitative high-throughput phenotypic screening of pediatric cancer cell lines identifies multiple opportunities for drug repurposing. Oncotarget 2017 Dec 19;9(4):4758-4772. PMID 29435139.
# The cells were obtained from University of North Carolina (UNC), Pediatric Preclinical Testing Program (PPT), and Coriell Institute (CI). qHTS cell viability assay: Cells were assayed in growth media at a density of 500-1,000 cells/well. Five microliters of cells were dispensed into 1,536-well, white, solid-bottom, TC-treated plates (Greiner Bio One) using a multidrop dispenser and incubated at 37 degrees C, 5% CO2, under a humidified atmosphere for 5 hours. Twenty-three nanoliters of compounds and controls (neutral control DMSO or positive control bortezomib at final concentration of 2.3 µM) were subsequently transferred by Kalypsys pintool. For primary screens, the MIPE collection was tested at 11-point dilutions (final concentrations range from 0.78 nM to 46 µM) and the NPC collection at 8-point dilutions (final concentrations range from 0.59 nM to 46 µM). Compounds tested in follow-up screens were assayed at 11-point dilutions. Cells were incubated for 48 hours, followed by addition of 3 µL of CellTiter-Glo (Promega). After a 15 min incubation at room temperature, samples were analyzed for luminescence intensity using a ViewLux High-throughput CCD imager equipped with clear filters.
# Potency means the concentration at half of the fitted maximal effect.
Structure (SMILES),"activity change, negative = cytotoxic",Potency
CCCCCN(CCCOC)C(=O)C(CCC(=O)O)NC(=O)c1ccc(Cl)c(Cl)c1 (stereo not given),2.5% (inactive),
CNC(=O)c1c(I)c(NC(C)=O)c(I)c(C(=O)O)c1I,19.9% (inactive),
O=C(Nc1ccc(Cl)cc1)Nc1ccc(Cl)c(C(F)(F)F)c1,,5.96 µM (active)
c1ccc2occc2c1,20.5% [at 92.7 µM] (inactive),
O=C(c1cc(O)c(O)c(O)c1)c1ccc(O)c(O)c1O,-8.82% (inactive),
C/C(=N\O)[C@@H](C)NCC(C)(C)CN[C@H](C)/C(C)=N/O,14.3% (inactive),
CCC(C(=O)OCCN1CCOC(c2ccccc2)C1C)c1ccccc1 (stereo not given),17% (inactive),
Cc1ccc2c(Cl)cc(Cl)c(O)c2n1,25.1% (inactive),
O=C(O)Cc1ccc(OCCNC[C@H](O)c2ccccc2)cc1,5.77% (inactive),
CC(=O)OCC(=O)[C@@]1(O)CCC2C3CCC4=CC(=O)CC[C@]4(C)C3[C@@H](O)C[C@@]21C (stereo not given in full),3.56% (inactive),
CCOC(=O)C(=O)c1csc(NC=O)n1,19.9% (inactive),
NC(=O)COCCN1CCN(C(c2ccccc2)c2ccc(Cl)cc2)CC1 (stereo not given),4.27% (inactive),
CC(=O)O[C@@H]1CC2C3CCc4cc(OC(=O)c5ccccc5)ccc4C3CCC2(C)[C@H]1OC(C)=O (stereo not given in full),11.1% (inactive),
O=c1[nH]c2ccccc2c(=O)n1CCCl,1.73% (inactive),
CCCCNc1ccc(C(=O)OCCN(CC)CC)cc1,19% (inactive),
O=C(O)[C@H](O)[C@@H](O)[C@H](O[C@@H]1O[C@H](CO)[C@H](O)[C@H](O)[C@H]1O)[C@H](O)CO,9.39% (inactive),
CC(Oc1c(Cl)cccc1Cl)C1=NCCN1 (stereo not given),-1.34% (inactive),
CCCC(=O)Nc1ccc(O)c(C(C)=O)c1,22.2% (inactive),
Nc1nc(=O)n([C@@H]2O[C@H](CO)[C@@H](O)[C@@H]2F)cc1I,-16.8% (inactive),
O=C1CC2(CCCC2)CC(=O)N1CCNCC1COc2ccccc2O1 (stereo not given),5.02% (inactive),

Structure (SMILES),"activity change, negative = cytotoxic",Potency
CCN1CCN(c2cc(-c3ccc(F)cc3)c3c(n2)CCCCCC3)CC1,-6.4% [at 16.1 µM] (inactive),
CCn1ccc(NS(=O)(=O)c2ccc(N)cc2)nc1=O,25.7% (inactive),
CCC(CN)=C(c1ccccc1)c1ccccc1,11.4% (inactive),
CC(=O)OC[C@H]1O[C@@H](OC(C)=O)[C@H](OC(C)=O)[C@@H]1OC(C)=O,21.8% (inactive),
CC(C)OC(=O)c1cc2c(OCC(O)CNC(C)(C)C)cccc2[nH]1 (stereo not given),-4.93% (inactive),
CCO[C@H](Cc1ccc(OCCc2ccc(OS(C)(=O)=O)cc2)cc1)C(=O)O,26.5% (inactive),
CCNC(=O)NCCCOc1cccc(CN2CCCCC2)c1,-1.4% (inactive),
Cc1ccc(/C=N/n2c(-c3ccccc3)csc2=S)cc1,16.7% (inactive),
CC(C)C(C)(C)C(C)(C)C(C)(C)S,24.8% [at 92.7 µM] (inactive),
CCCCCCn1c(=O)c2c(ncn2C)n(C)c1=O,21% (inactive),
Cc1[nH]cnc1-c1ccc(Cl)cc1,8.47% (inactive),
COCCOCC(OC)OC,20.8% (inactive),
O=C1Cc2cc(Cl)ccc2N1,7.61% (inactive),
OC1(c2ccc(Cl)cc2)CCNCC1,7.39% (inactive),
CC(=O)Nc1c(I)c(NC(C)=O)c(I)c(C(=O)O)c1I,-4.58% (inactive),
Oc1cccc2[nH]ccc12,8.12% (inactive),
c1ccc(C(O[C@H]2CCCN(CCc3ccc4c(c3)OCO4)C2)c2ccccc2)cc1,-14% (inactive),
COc1cc(S(N)(=O)=O)cc(C(=O)O)c1OC,15.5% (inactive),
Cc1c(N)cccc1C(F)(F)F,13.8% (inactive),
COc1ccc2cc(C=O)ccc2c1,4.73% (inactive),
